Measurements from PubChem BioAssay (Tox21).
Results filed as inconclusive are left out. Active and inactive are the calls of the source. Unless noted, the call rests on the fitted dose curve; in most records, active means well fitted curve in the direction sought with a large enough effect in the repeat runs; inconclusive means weak or mixed curves; inactive means no such curve, though single readings can be large; an effect the other way counts as inactive or inconclusive.

How the values were obtained:
[1] = qHTS assay to identify small molecule agonists of the estrogen related receptor (ERR) signaling pathway (AID 1224820)
In short: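 An ERR cell line provided by NTP was seeded at 2,000 cells per well and allowed to settle for 6 h before compounds in DMSO were added. After 18 h at 37 C, luciferase activity was measured by One-Glo luminescence.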

[2] = qHTS assay to identify small molecule antagonists of the estrogen related receptor signaling pathway with the pleiotropic PPARgamma coactivator (PGC) cell viability counter screen (AID 1224822;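 further: series mostly up to about 46 µM; viability read after 17.5 h compound exposure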)
In short: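 Viable cell signal (CellTiter-Fluor, 30 min, 37 C/5% CO2) was measured in PGC/ERR cells after a 17.5 h compound incubation.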

[3] = qHTS assay to identify small molecule agonists of the estrogen related receptor signaling pathway with the pleiotropic PPARgamma coactivator (PGC) (AID 1224823); further: potency means the concentration at half of the fitted maximal effect
In short: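 Compounds dissolved in DMSO are added by pin tool to PGC/ERR cells that have settled for 6 h, and incubation continues 18 h at 37 C. Reporter output is measured as One-Glo luminescence.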

[4] = qHTS assay to identify small molecule antagonists of the estrogen related receptor (ERR) signaling pathway (AID 1224819;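 further: luminescence from an ERR-driven luciferase reporter measured with One-Glo reagent; series mostly up to about 46 µM; nearly all actives have a fitted effect of over 50% in size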)
In short: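 ERR reporter cells were plated at 2,000 cells/well and left 6 h at 37 C/5% CO2 before pin-tool transfer of compounds in DMSO. After 18 h at 37 C, One-Glo was added and luminescence was read 30 min later at room temperature.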

[5] = tested on: estrogen-related receptor alpha (ERRalpha) with PGC-1alpha coactivator, human; test: qHTS assay to identify small molecule antagonists of the estrogen related receptor signaling pathway with the pleiotropic PPARgamma coactivator (PGC) (AID 1224821; calls by dose curve;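 further: series mostly up to about 46 µM; lower luminescence signal means antagonism of PGC/ERR signalling; nearly all actives have a fitted effect of over 50% in size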)
In short: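 A PGC/ERR cell line supplied by NTP is seeded, allowed 6 h at 37 C, and treated with test compounds in DMSO for 18 h. Signal is then measured as luciferase luminescence using One-Glo.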

[6] = qHTS assay for small molecules that induce genotoxicity in human embryonic kidney cells expressing luciferase-tagged ATAD5 (AID 651632); further: nearly all actives have a fitted effect of over 15% in size
In short: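 Test compounds were delivered by pin tool onto HEK293T reporter cells (2,000/well) expressing ATAD5 fused to luciferase. After 16 hr at 37C, 5% CO2, Amplite was added for 30 min at room temperature and luminescence was measured.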

[7] = qHTS assay for small molecules that induce genotoxicity in human embryonic kidney cells expressing luciferase-tagged ATAD5 - cell viability (AID 651634; calls by dose curve; further: nearly all actives have a fitted effect of over 25% in size)
In short: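 Quantitative high-throughput format. HEK293T cells expressing ATAD5 fused to luciferase were plated at 2,000 cells/well and treated 15.5 hr with compound versus DMSO. Viability was determined by fluorescent live-cell protease substrate, 30 min at 37C.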

[8] = qHTS assay for small molecule disruptors of the mitochondrial membrane potential - cell viability (AID 720634; calls by dose curve;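 further: human HepG2 liver cancer cells; series mostly up to about 83 µM; nearly all actives have a fitted effect of over 20% in size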)
In short: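 Same-well counter-screen: following the MMP dye addition, CellTiter-Glo was added to 1 hr compound-treated HepG2 cells and luminescence read after 30 min at room temperature.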

[9] = qHTS assay to test for compound auto fluorescence at 590 nm (red) in HepG2 cells (AID 720674)
In short: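 Compound auto-fluorescence is scored relative to Rose Bengal sodium, measured at 540/590 nm in live HepG2 cultures after 1 hr compound contact (37 C, 5% CO2).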

[10] = qHTS assay to test for compound auto fluorescence at 535 nm (green) in HepG2 cells (AID 720675)
[11] = qHTS assay to test for compound auto fluorescence at 590 nm (red) in HEK293 cells (AID 720679)
In short: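 Red-channel autofluorescence (Ex/Em 540/590 nm; Rose Bengal sodium reference) was measured after overnight 37C, 5% CO2 exposure of attached HEK293 cells, 2,000 per well in medium with 10% dialyzed FBS.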

[12] = qHTS assay to test for compound auto fluorescence at 535 nm (green) in HEK293 cells (AID 720680)
[13] = qHTS assay to test for compound auto fluorescence at 460 nm (blue) in HEK293 cell free culture (AID 720681)
In short: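 Test compounds were pinned into cell-free culture medium (DMEM with 10% FBS) and fluorescence was read directly at Ex/Em 405/460 nm. Signals were expressed as fluorescence equivalents of triamterene, with DMSO vehicle as control.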

[14] = qHTS assay to test for compound auto fluorescence at 535 nm (green) in HEK293 cell free culture (AID 720682)
In short: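 Read-out: 485/535 nm fluorescence intensity, calibrated against fluorescein. Medium only (DMEM + 10% FBS, no cells); test compound or DMSO vehicle added by pintool before plate reading.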

[15] = qHTS assay to test for compound auto fluorescence at 590 nm (red) in HEK293 cell free culture (AID 720683)
In short: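 Tox21 10K library compounds were pinned into cell-free DMEM with 10% FBS and fluorescence was read at excitation 540 nm. Activity is expressed as Rose Bengal sodium equivalency.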

[16] = qHTS assay to test for compound auto fluorescence at 590 nm (red) in HepG2 cell free culture (AID 720684)
In short: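 Readout: intrinsic compound fluorescence at 590 nm emission after 540 nm excitation, scaled to Rose Bengal sodium. Matrix was cell-free MEM with 10% FBS; DMSO vehicle wells served as control.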

[17] = qHTS assay to test for compound auto fluorescence at 460 nm (blue) in HepG2 cell free culture (AID 720685)
In short: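 Cell-free plates of MEM plus 10% FBS received 23 nL compound or DMSO vehicle; blue-channel (405/460 nm) intensity scored against triamterene as reference fluorophore.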

[18] = qHTS assay to test for compound auto fluorescence at 535 nm (green) in HepG2 cell free culture (AID 720686)
[19] = qHTS assay to test for compound auto fluorescence at 460 nm (blue) in HepG2 cells (AID 720687)
In short: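 Cells (2,000/well in MEM with 10% FBS) attached overnight at 37 C, then were exposed to compound or DMSO for 1 hr at 37 C, 5% CO2. Fluorescence read at Ex/Em 405/460 nm, expressed as triamterene-equivalent signal.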

[20] = target: Glucocorticoid receptor (Homo sapiens) (UniProt P04150); test: qHTS assay to identify small molecule agonists of the glucocorticoid receptor (GR) signaling pathway (AID 720691; active means well fitted activation curve with a large enough effect in the signal ratio in the repeat runs, not every such curve was filed as active; the % refers to the signal ratio)
Chain of Glucocorticoid receptor (Homo sapiens) (P04150 whole entry, looked up): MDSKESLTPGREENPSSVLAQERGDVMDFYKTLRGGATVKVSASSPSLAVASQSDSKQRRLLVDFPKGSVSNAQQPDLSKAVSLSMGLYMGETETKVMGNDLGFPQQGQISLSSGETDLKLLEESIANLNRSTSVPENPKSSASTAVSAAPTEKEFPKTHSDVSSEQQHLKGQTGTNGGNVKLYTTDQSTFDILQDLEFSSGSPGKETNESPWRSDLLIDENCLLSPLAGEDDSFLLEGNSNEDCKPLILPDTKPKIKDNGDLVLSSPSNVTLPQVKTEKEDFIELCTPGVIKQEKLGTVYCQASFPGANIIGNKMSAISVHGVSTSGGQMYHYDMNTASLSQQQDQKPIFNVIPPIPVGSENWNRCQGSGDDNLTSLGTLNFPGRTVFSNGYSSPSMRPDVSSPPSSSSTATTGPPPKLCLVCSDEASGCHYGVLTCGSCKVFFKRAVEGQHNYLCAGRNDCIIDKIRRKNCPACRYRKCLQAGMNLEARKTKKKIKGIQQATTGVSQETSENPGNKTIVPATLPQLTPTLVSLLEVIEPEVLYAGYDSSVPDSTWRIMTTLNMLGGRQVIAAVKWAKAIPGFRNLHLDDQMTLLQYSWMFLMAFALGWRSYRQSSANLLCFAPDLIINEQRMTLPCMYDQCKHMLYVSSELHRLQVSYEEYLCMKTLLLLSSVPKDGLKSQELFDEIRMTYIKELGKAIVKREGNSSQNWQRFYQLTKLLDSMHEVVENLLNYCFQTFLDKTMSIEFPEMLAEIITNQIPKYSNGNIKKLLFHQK
In short: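 A HeLa cervical cancer line expressing GR and a glucocorticoid response element-driven beta-lactamase gene is treated with compounds for 18 h; LiveBLAzer B/G FRET substrate is then applied and fluorescence read.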

[21] = target: Glucocorticoid receptor (Homo sapiens) (UniProt P04150); test: qHTS assay to identify small molecule antagonists of the glucocorticoid receptor (GR) signaling pathway (AID 720692; active means well fitted inhibition curve with a large enough effect in the signal ratio in the repeat runs, not every such curve was filed as active; the % refers to the signal ratio)
In short: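 GRE-bla HeLa line, dex-stimulated (5 nM final). Compound exposure 18 h, 37 C. Beta-lactamase FRET read after 2 h RT substrate.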

[22] = qHTS assay to identify small molecule antagonists of the glucocorticoid receptor (GR) signaling pathway - cell viability counter screen (AID 720693); further: nearly all actives have a fitted effect of over 55% in size
[23] = qHTS assay for identifying genotoxic compounds that show differential cytotoxicity against isogenic chicken DT40 cell lines with known DNA damage response pathways - wild type cell line (AID 743012); further: potency means the concentration at half of the fitted maximal effect; nearly all actives have a fitted effect of over 60% in size
In short: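 300 wt DT40 cells/well; cpd (DMSO) pintool-transferred after ~0.5 h at 37 C/5% CO2; 40 h incubation; CellTiter-Glo added, 30 min RT; luminescence read.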

[24] = qHTS assay for identifying genotoxic compounds that show differential cytotoxicity against isogenic chicken DT40 cell lines with known DNA damage response pathways - Rad54/Ku70 mutant cell line (AID 743015); further: potency means the concentration at half of the fitted maximal effect; nearly all actives have a fitted effect of over 60% in size
[25] = target: Androgen receptor (Homo sapiens) (UniProt P10275); test: qHTS assay to identify small molecule antagonists of the androgen receptor (AR) signaling pathway (AID 743035; active means well fitted inhibition curve with a large enough effect in the signal ratio in the repeat runs, not every such curve was filed as active; the % refers to the signal ratio)
Chain of Androgen receptor (Homo sapiens) (P10275 whole entry, looked up): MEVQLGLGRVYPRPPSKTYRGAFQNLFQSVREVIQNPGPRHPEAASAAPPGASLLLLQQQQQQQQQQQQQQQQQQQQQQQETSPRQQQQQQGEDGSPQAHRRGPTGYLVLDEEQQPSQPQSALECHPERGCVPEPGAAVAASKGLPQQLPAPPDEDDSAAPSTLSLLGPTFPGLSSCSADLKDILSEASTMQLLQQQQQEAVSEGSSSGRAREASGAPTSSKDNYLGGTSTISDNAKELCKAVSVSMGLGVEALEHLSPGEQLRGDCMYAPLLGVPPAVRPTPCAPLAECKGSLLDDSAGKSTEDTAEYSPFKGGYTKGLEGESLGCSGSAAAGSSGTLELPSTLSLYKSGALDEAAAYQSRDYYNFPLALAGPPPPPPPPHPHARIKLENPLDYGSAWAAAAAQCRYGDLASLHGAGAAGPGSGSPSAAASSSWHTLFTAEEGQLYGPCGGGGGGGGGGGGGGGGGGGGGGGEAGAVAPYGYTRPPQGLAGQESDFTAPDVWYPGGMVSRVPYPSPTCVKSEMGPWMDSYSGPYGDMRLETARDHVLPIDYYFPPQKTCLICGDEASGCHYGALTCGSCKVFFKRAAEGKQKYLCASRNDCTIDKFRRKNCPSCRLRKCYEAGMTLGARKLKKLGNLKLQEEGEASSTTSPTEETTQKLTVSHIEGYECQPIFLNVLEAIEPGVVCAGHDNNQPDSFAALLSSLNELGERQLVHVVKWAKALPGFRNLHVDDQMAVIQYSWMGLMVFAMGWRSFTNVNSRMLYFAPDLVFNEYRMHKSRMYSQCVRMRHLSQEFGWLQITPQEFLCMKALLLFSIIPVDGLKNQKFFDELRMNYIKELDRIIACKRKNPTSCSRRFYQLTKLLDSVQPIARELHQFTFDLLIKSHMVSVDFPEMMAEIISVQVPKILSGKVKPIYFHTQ
In short: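 In this cell-based reporter screen, compounds were tested in concentration series against R1881-activated HEK293 cells expressing beta-lactamase under UAS control; after 16 h at 37C, FRET substrate was added and fluorescence read 2 h later.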

[26] = target: Androgen receptor (Homo sapiens) (UniProt P10275); test: qHTS assay to identify small molecule agonists of the androgen receptor (AR) signaling pathway using the MDA cell line (AID 743040; further: nearly all actives have a fitted effect of over 20% in size)
In short: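 Agonist activity is measured as luciferase luminescence in human MDA-kb2 cells whose MMTV reporter responds to both AR and GR. Compounds in DMSO incubate 16 h at 37C, 0% CO2, and ONE-Glo is read after 30 min.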

[27] = qHTS assay to identify small molecule antagonists of the thyroid receptor (TR) signaling pathway - cell viability counter screen (AID 743064); further: potency means the concentration at half of the fitted maximal effect; nearly all actives have a fitted effect of over 50% in size
In short: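 GH3.TRE-Luc rat pituitary cells carrying a TRE-luciferase reporter were treated with compound plus 1 nM T3 (final) for 23.5 h at 37 °C. Viability was then read in the same wells by CellTiter-Fluor fluorescence after a further 30 min.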

[28] = qHTS assay to identify small molecule antagonists of the thyroid receptor (TR) signaling pathway (AID 743065); further: potency means the concentration at half of the fitted maximal effect; nearly all actives have a fitted effect of over 55% in size
In short: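 GH3.TRE-Luc rat pituitary cells carrying two TR response elements driving luciferase were plated for 4 h, given compound plus 1 nM T3 (final), and incubated 23.5 h at 37 C. ONE-Glo luminescence measured reporter inhibition; CellTiter-Fluor fluorescence tracked cytotoxicity.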

[29] = qHTS assay to identify small molecule antagonists of the estrogen receptor alpha (ER-alpha) signaling pathway - cell viability counter screen (AID 743074; calls by dose curve;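 further: HEK293 cells carrying ER-alpha-UAS-bla reporter stimulated with 17beta-estradiol; nearly all actives have a fitted effect of over 45% in size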)
[30] = qHTS assay to identify small molecule antagonists of the estrogen receptor alpha (ER-alpha) signaling pathway using the BG1 cell line - cell viability counter screen (AID 743081);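 further: compound given together with 17beta-estradiol as the ER stimulus; series mostly up to about 70 µM; nearly all actives have a fitted effect of over 45% in size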
[31] = qHTS assay to identify aromatase inhibitors - cell viability counter screen (AID 743084);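 further: cells stimulated with testosterone during compound exposure; nearly all actives have a fitted effect of over 55% in size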
[32] = target: Aryl hydrocarbon receptor (Homo sapiens) (UniProt P35869); test: qHTS assay to identify small molecule that activate the aryl hydrocarbon receptor (AhR) signaling pathway (AID 743085); further: potency means the concentration at half of the fitted maximal effect; nearly all actives have a fitted effect of over 15% in size
Chain of Aryl hydrocarbon receptor (Homo sapiens) (P35869 whole entry, looked up): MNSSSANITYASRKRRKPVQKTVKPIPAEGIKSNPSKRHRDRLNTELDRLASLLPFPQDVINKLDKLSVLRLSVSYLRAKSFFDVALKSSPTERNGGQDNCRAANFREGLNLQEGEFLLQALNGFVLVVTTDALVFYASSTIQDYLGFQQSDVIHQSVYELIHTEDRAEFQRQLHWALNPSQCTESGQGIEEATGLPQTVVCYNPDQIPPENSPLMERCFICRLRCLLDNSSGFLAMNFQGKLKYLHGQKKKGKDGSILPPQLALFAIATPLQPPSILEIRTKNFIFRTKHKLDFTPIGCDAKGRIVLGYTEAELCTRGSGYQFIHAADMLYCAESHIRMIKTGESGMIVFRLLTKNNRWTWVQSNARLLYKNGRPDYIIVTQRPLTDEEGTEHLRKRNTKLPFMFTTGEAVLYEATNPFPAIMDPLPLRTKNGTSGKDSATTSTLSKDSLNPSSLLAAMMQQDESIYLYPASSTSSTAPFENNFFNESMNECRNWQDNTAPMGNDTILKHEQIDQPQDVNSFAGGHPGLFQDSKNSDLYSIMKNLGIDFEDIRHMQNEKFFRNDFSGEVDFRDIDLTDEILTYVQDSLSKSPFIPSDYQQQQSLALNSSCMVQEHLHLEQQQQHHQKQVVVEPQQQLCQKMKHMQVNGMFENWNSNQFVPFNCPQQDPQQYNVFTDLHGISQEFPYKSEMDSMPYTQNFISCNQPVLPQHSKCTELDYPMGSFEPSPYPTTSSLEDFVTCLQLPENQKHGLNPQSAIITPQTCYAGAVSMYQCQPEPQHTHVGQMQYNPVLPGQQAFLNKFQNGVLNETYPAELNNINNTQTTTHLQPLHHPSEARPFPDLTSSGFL
In short: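 HepG2 cells (HG2L7.5c1) stably carrying a firefly luciferase reporter driven by 20 dioxin responsive elements were exposed to compound for 24 h at 37C after a 5 h settling period; luminescence rise (ONE-Glo) indicated activation.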

[33] = qHTS assay to identify small molecule that activate the aryl hydrocarbon receptor (AhR) signaling pathway - cell viability counter screen (AID 743086);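 further: HepG2 liver cells carrying the AhR DRE luciferase reporter; series mostly up to about 70 µM; nearly all actives have a fitted effect of over 45% in size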
In short: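 HepG2-AhR-luc (HG2L7.5c1) cells, 4000/well, were preincubated 5 h at 37C, exposed to compound in qHTS format for 24 hr at 37C, then given CellTiter-Fluor for 30 min; viability was read as fluorescence in the reporter wells.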

[34] = target: Peroxisome proliferator-activated receptor gamma (Homo sapiens) (UniProt P37231); test: qHTS assay to identify small molecule agonists of the peroxisome proliferator-activated receptor gamma (PPARg) signaling pathway (AID 743094; active means well fitted activation curve with a large enough effect in the signal ratio in the repeat runs, not every such curve was filed as active; the % refers to the signal ratio)
Chain of Peroxisome proliferator-activated receptor gamma (Homo sapiens) (P37231 whole entry, looked up): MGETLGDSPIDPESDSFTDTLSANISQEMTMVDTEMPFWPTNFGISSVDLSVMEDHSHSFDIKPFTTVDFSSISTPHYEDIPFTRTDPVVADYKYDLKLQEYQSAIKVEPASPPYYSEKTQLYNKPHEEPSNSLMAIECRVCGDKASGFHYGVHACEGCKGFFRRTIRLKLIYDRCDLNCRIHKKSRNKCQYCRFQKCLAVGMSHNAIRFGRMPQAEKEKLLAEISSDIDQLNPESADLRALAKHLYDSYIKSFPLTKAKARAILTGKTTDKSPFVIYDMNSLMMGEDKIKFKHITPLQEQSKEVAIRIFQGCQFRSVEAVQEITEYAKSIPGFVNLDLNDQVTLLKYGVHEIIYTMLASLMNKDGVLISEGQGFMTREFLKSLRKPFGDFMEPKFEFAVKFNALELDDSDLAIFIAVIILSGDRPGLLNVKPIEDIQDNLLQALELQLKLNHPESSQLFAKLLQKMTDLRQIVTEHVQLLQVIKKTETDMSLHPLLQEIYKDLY
In short: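 Cell-based bla reporter, HEK293H background, PPARg-driven UAS. Pre-incubation 5 h, 37C, 5% CO2. Compound 17 h, 37C. Substrate 1 h RT; fluorescence.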

[35] = target: Nuclear receptor subfamily 1 group I member 2 (Homo sapiens) (UniProt O75469); test: CYP3A4 induction through human pregnane X receptor (PXR) by small molecules, qHTS assay (AID 1346984); further: potency means the concentration at half of the fitted maximal effect; nearly all actives have a fitted effect of over 40% in size
In short: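 Human PXR activation is tracked via CYP3A4 promoter-luciferase in DPX-2 (HepG2) cells. Compounds treat cells for 24hr at 37C, and luminescence is read after One-Glo.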

[36] = target: Nuclear receptor subfamily 1 group I member 2 (Homo sapiens) (UniProt O75469); test: Human pregnane X receptor (PXR) activation by small molecules, qHTS assay (AID 1346985); further: nearly all actives have a fitted effect of over 40% in size
In short: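 DPX-2 cells (HepG2 co-transfected with a PXR response element and a CYP3A4-promoter luciferase construct) were seeded at 2,000 per well, rested 5 hr at 37C, then exposed to DMSO-dissolved compounds for 24 hr. Activation was read as luciferase luminescence.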

Measured: Potency

c1ccc(CCCN2CCN(CCOC(c3ccccc3)c3ccccc3)CC2)cc1
inactive: [1] | [2] | [3]

CCCCCCCCCCCCCC(=O)O[C@@H]1[C@@H](C)[C@@]2(O)[C@@H](C=C(CO)C[C@@]3(O)C(=O)C(C)=C[C@@H]23)C2C(C)(C)[C@@]21OC(C)=O (stereo not given in full)
inactive: [4]
active: [3] 0.00671 µM

NC(N)=Nc1ccc2[nH]c3c(c2c1)C[C@@]1(O)[C@H]2Cc4ccc(O)c5c4[C@@]1(CCN2CC1CC1)[C@H]3O5
inactive: [4] | [5] | [3]

CN[C@@H]1C[C@@H](c2ccc(Cl)c(Cl)c2)c2ccccc21
active: [23] 5.96 µM | [24] 11.9 µM | [27] 11.9 µM | [28] 11.9 µM | [32] 29.8 µM | [35] 28.2 µM
not listed: [2] | [3] | [4] | [5]
inactive: all other assays above
